Reference: PubChem BioAssay AID1970 (National Center for Advancing Translational Sciences (NCATS), 2009)
Records with an inconclusive call do not appear. Calls of active or inactive are those of the source. The call rests on the fitted dose curve; in most records, active means well fitted inhibition curve with a large enough effect; inconclusive means small, poorly fitted or top-dose-only effect; inactive means flat fitted curve, though single readings scatter.

Molecular target: Dual specificity protein kinase CLK4 (Homo sapiens) (UniProt Q9HAZ1)
Assay: Confirmation Assay for Inhibitors of CDC-like Kinase 4 (Kinase-Glo Assay)
Conditions: recombinant Clk4, Kinase-Glo ATP depletion luminescence
Description: NIH Molecular Libraries Probe Production Centers Network [MLPCN] NIH Chemical Genomics Center [NCGC] MLPCN Grant: 1R03MH084827-01 Assay Submitter (PI): Tom Misteli NCGC Assay Overview: Clk4 (Invitrogen, cat# PV3839) was assayed using ATP and the RS repeat peptide (AnaSpec cat # 61722) as substrates. Following the Clk4 reaction, the remaining ATP levels were detected using Promega Kinase-Glo technology wherein the remaining ATP from the kinase reaction is detected using Ultra-Glo luciferase and D-luciferin which generates a bioluminescence signal from the ATP.
NCGC Assay Protocol Summary: Two uL/well of substrate-buffer solution (100 uM RS peptide, 1 uM ATP, 25 mM Tris pH7.5, 10 mM MgCl2, 0.5 mM EGTA, 2.5 mM DTT, 0.01% Triton X-100 final concentration) was dispensed into 1536-well, assay plates (Greiner, solid white medium-binding plates) with Aurora Discovery BioRAPTR Flying Reagent Dispenser (FRD; Beckton-Dickenson). Using a Kalypsys pin tool equipped with a 1536-pin tool, 23 nL of compound solution was transferred to the assay plate. […] Luminescence was detected with the ViewLux plate reader (Perkin Elmer, Waltham, MA) after 5 min incubation using a 5 second exposure time and 2x binning.

Chain of Dual specificity protein kinase CLK4 (Homo sapiens) (Q9HAZ1 whole entry, looked up): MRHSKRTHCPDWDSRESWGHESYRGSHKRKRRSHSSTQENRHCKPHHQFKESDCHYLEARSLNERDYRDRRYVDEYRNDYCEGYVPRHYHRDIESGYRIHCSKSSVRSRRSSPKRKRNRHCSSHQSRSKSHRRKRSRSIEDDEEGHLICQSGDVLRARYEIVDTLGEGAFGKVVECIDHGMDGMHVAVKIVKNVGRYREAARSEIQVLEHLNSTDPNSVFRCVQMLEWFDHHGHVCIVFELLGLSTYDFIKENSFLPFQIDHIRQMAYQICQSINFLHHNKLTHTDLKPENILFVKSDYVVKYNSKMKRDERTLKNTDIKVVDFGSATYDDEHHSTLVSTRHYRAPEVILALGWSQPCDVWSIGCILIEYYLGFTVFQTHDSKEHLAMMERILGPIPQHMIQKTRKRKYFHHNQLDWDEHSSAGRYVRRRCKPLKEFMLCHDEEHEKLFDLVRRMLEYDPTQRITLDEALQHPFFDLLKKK

COc1ccc2c(c1)[nH]c1c(C)nccc12
Potency: 67.1 nM (active)
